TLR9-MyD88 block = inhibitors of human TLR9-MyD88 binding; 340,000 tested, 0.21% active; CHO BLA complementation TLR9-MyD88, CCF4 FRET ratio; Q9NR96+Q99836; inhibition, % at 4.98 µM; AID 504734;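 active = inhibition above the mean over all tested compounds plus 3 SD, cut at about 21% in these data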
PRMT1 inh = blocks human protein arginine methyltransferase 1; recombinant PRMT1, activity-based probe fluorescence polarization; inhibition, % at 2.79 µM; Q99873; 370,000 tested, 1.3% active;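 active = inhibition above about 21% made by adding two undisclosed values, limit read from the data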
rCAG binder = binds r(CAG) RNA repeats | r(CAG) RNA repeat, TO-PRO-1 dye displacement fluorescence | inhibition, % at 3 µM | 370,000 tested, 1.3% active;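 active = inhibition above the plate cutoff, the mean of all test compounds on that plate plus 3 SD, cut at about 35% in these data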;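 note: higher means more dye released from RNA so lower well fluorescence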
TLR4-MyD88 BLA = TLR4-MyD88 interaction inhibition in cells. HeLa CL3-4 TLR4/MyD88 BLA complementation, FRET ratio. 200,000 tested, 0.18% active. inhibition, % at 8.4 µM. AID 861; in the data active = inhibition above about 25%
ABHD5 PLIN5 PPI = ABHD5-PLIN5 protein interaction inhibition; Split G. princeps luciferase complementation, luminescence, 4 h; Q00G26+Q8WTS1; AID 602281; 360,000 tested, 0.78% active; inhibition, % at 4 µM;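 active = inhibition above the mean inhibition across every tested compound plus 3 SD, cut at about 22% in these data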
NOD2-RIPK2 inh = inhibitors of human NOD2-RIPK2 interaction; CHO BLA complementation NOD2-RIPK2, CCF4 ratio; inhibition, % at 4.98 µM; 360,000 tested, 0.38% active; AID 624267; in the data active = inhibition above about 21%
Target sequence (O43353 whole entry, looked up): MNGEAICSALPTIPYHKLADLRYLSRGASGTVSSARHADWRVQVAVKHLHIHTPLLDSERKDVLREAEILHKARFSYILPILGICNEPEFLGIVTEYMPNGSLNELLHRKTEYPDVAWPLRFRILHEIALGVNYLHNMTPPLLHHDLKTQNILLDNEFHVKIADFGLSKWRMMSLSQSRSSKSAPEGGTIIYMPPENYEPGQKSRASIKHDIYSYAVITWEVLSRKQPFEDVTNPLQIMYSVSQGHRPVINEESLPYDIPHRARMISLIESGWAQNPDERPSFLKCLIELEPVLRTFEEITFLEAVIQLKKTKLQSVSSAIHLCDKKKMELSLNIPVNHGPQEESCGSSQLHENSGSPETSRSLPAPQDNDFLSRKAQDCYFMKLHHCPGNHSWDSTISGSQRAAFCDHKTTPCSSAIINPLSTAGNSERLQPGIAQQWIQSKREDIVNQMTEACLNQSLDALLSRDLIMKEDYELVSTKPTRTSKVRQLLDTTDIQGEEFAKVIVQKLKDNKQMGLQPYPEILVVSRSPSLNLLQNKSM
Large screens that a line does not name were inactive; ! = not confirmed by another sample. Only some compounds are listed: those with a hit (about 3.3% of all), similar ones and a draw of the others.

Cc1nn(-c2ccc(Cl)cc2)c(Cl)c1/C=N/NC(=O)c1ccc(NS(=O)(=O)c2cccs2)cc1	rCAG binder 62 (no result: TLR4-MyD88 BLA)
CC(O)CNc1ccc(-c2n[nH]c(=O)c3ccccc23)cc1[N+](=O)[O-] (configuration not stated)	none (no result: TLR4-MyD88 BLA)
CCN1CCN(Cc2ccc(NC(=O)c3cc(NC(=O)C(=O)c4c[nH]c5ccccc45)cc(OC)c3)cc2C(F)(F)F)CC1	ABHD5 PLIN5 PPI 22! (no result: TLR4-MyD88 BLA)
O=S(=O)(NCCS(=O)(=O)N1CCN(c2ccc(F)cc2)CC1)c1ccc(F)cc1	none (no result: TLR4-MyD88 BLA)
Cc1cc(-c2nnc(SCC(=O)Nc3nc(-c4ccccc4)cs3)o2)no1	PRMT1 inh 25 (no result: TLR4-MyD88 BLA)
O=C(CSC1=Nc2ccccc2C2CC=NN12)Nc1ccc(F)c(F)c1F (configuration not stated)	PRMT1 inh 22 (no result: TLR4-MyD88 BLA)
CCSc1nc2sc3c(c2c(=O)[nH]1)CCc1ccccc1-3	none
CCN1C[C@@H]2[C@@H]3C(=O)N(Cc4ccccc4)C(=O)[C@@H]3[C@](Cc3ccccc3)(C1=O)N2C(=O)c1ccc(C)cc1	none (no result: TLR4-MyD88 BLA)
Cc1ccc(CNC(=O)C2c3ccccc3C(=O)N3CCc4ccccc4C23)o1 (configuration not stated)	ABHD5 PLIN5 PPI 22
CC(C)C[C@H](N)c1nnc(S(=O)(=O)Cc2ccc(F)cc2)o1	ABHD5 PLIN5 PPI 31 (no result: PRMT1 inh, rCAG binder)
N=C1/C(=C\c2ccc(OC(=O)c3ccccc3)cc2)C(=O)N=C2SC(N3CCOCC3)=NN12	rCAG binder 42 (no result: TLR4-MyD88 BLA)
CCn1nc(NS(=O)(=O)c2ccc(F)cc2)c2cc3cccc(C)c3nc21	rCAG binder 63 (no result: TLR4-MyD88 BLA)
CC(=O)c1c(C)[nH]c(C(=O)OCc2nnc(-c3ccc([N+](=O)[O-])cc3)o2)c1C	PRMT1 inh 24 (no result: TLR4-MyD88 BLA)
O=C(/C=C/c1ccco1)Nc1nc(-c2ccccn2)cs1	PRMT1 inh 23
COC(=O)N/N=C/c1cc(Br)ccc1O	none
COC1=C(C)C(O)=C(C(=O)/C=C/c2ccccc2)C(=O)C1(C)C	none (no result: TLR4-MyD88 BLA)
CCCC[C@@H]1Cc2[nH][nH]c(=O)c2[C@H](c2ccc(C(C)C)cc2)O1	ABHD5 PLIN5 PPI 23 (no result: TLR9-MyD88 block, TLR4-MyD88 BLA)
CCOC(=O)C1=C(Cc2ccc(F)cc2)C(=O)c2ccccc2C1=O	PRMT1 inh 79, ABHD5 PLIN5 PPI 47, NOD2-RIPK2 inh 30
COC(=O)[C@]12CCCCC=C1N(Cc1ccco1)C(=O)[C@H](CC(=O)NCc1ccc(C)o1)C2	none (no result: TLR9-MyD88 block, TLR4-MyD88 BLA)
O=C(CCc1ccc(Oc2cc([N+](=O)[O-])cc([N+](=O)[O-])c2)cc1)N1CCCCCC1	none
COc1cccc2c1cc1c(=O)n(CC(=O)NCCCN3CCCCC3)nc(C)n12	none (no result: PRMT1 inh, rCAG binder, TLR4-MyD88 BLA)
COc1ccc2noc3c2c1C(=O)c1ccccc1-3	PRMT1 inh 157 (no result: TLR4-MyD88 BLA)
Cc1cc(C)c(S(=O)(=O)/N=C2/C=C(Sc3ncn[nH]3)C(=O)c3ccccc32)cc1C	PRMT1 inh 81, rCAG binder 56
COc1cccc2c(SCC(=O)N/N=C/c3ccc(O)c(O)c3)cc(C)nc12	PRMT1 inh 29 (no result: TLR9-MyD88 block)
CNc1ccc2c3c(cccc13)C(=O)N(C)C2=O	PRMT1 inh active (no result: TLR4-MyD88 BLA)
COc1ccc(S(=O)(=O)NC(=O)C2(C)CCN2C(=O)Cc2ccccc2Cl)cc1 (configuration not stated)	none (no result: TLR9-MyD88 block, TLR4-MyD88 BLA)
Cc1ccc(-c2ccc(S(=O)(=O)NCc3ccco3)cc2)cc1	none
COc1cc(OC)cc(C(=O)OCC(=O)NC2CCCCCCC2)c1	none (no result: TLR4-MyD88 BLA)
COC(=O)[C@@]1(Cc2ccccc2)[C@@H]2C(=CC(=O)[C@H]2CC(=O)C(=O)N(C)C)CN1C(=O)c1ccccc1	ABHD5 PLIN5 PPI 31 (no result: PRMT1 inh, rCAG binder)
CCOC(=O)N1CCN(C(=O)c2c(Cl)cnn2C)CC1	none (no result: TLR4-MyD88 BLA)
FC(F)(F)c1cc(Cl)c2nc(-c3ccccc3)c(Cc3cccc(Cl)c3)n2c1	rCAG binder 41 (no result: TLR9-MyD88 block, TLR4-MyD88 BLA)
CN(C)c1nc(=NCc2ccco2)ss1	ABHD5 PLIN5 PPI 90 (no result: PRMT1 inh, rCAG binder, TLR4-MyD88 BLA)
COc1cc(/C=C(/C#N)C(=O)Nc2ccccc2)ccc1OCc1ccc(C(=O)O)cc1	rCAG binder 40
Fc1ccccc1/C=N/n1cc(-c2ccccc2)[nH]c1=S	PRMT1 inh 24 (no result: TLR4-MyD88 BLA)
COc1ccccc1NS(=O)(=O)c1cccc(NC(=O)NCCCl)c1	none (no result: TLR4-MyD88 BLA)
CC1=NN(c2ccccc2)C(=O)/C1=C/c1c(O)n(-c2ccc(F)cc2)[nH]c1=O	rCAG binder 91
CCCN1C(=O)SC(CC(=O)Nc2ccccc2)C1=O (configuration not stated)	none
O=C(O)c1cccc(NC(=S)N/N=C/c2cccc(O)c2)c1	none
Oc1ccc(O)c(Cc2nc3ccccc3s2)c1	PRMT1 inh 49

Bioassay records: PubChem, The Scripps Research Institute Molecular Screening Center
